# From PubChem BioAssay AID2314 (National Center for Advancing Translational Sciences (NCATS), 2010)
# Out of some 300,000 compounds screened, about 37,000 (12%) were called active. Cut-off read from the data, not from the text of the source: active = max response mostly above about 13% (no sharp cut-off); inactive = mostly below about 14%. The entries come from a sample that favours actives as a whole.
# Assay: Cycloheximide Counterscreen for Small Molecule Inhibitors of Shiga Toxin; note: read at 38.3 µM for the half of the compounds with a filed dose; 0% is about no effect
# Settings: cell reporter, cycloheximide protein synthesis inhibition counterscreen; active compounds read high
row,SMILES,max response
1,CN(Cc1nc2ccccc2s1)C(=O)c1ccc(F)cc1,14.2% (inactive)
2,O=C(NCCCN1CCCC1=O)C(=O)NCC1OCCN1S(=O)(=O)c1ccc(Br)cc1 (stereo not given),0.895% (inactive)
3,O=C(O)CC/C(=C\c1cc2c(cc1Br)OCO2)c1nc2ccccc2s1,0.661% (inactive)
4,Cc1ccc(C(=O)Nc2ccccc2C(=O)NC2CCCCC2)cc1S(=O)(=O)N1CCOCC1,12% (inactive)
5,CCN1CCN(c2ccc(S(=O)(=O)N3CCCCC3)cc2NC(=O)Cc2c(Cl)cccc2Cl)CC1,44.2% (active)
6,Cc1cc(C)cc(NS(=O)(=O)c2ccc(Oc3ncc(C(F)(F)F)cc3Cl)cc2)c1,-3.33% (inactive)
7,Cc1c(CCO)c(=O)[nH]n1C(=O)c1c(F)cccc1F,17% (inactive)
8,N=c1oc2ccccc2cc1C(=O)NCc1ccccc1,41.3% (active)
9,COc1ccc(/C=N/Nc2nc(-c3ccc(C)cc3)c(C#N)c(=O)[nH]2)cc1,-2.53% (inactive)
10,COc1cc(/C=N/n2c(C)n[nH]c2=S)ccc1OCc1ccccc1,25.8% (active)
11,COc1cc(C(=O)Nn2c(CC(C)C)nc3ccccc3c2=O)cc(OC)c1OC,-3.7% (inactive)
12,Nc1ccn(C2CC(O)C(CO)O2)c(=O)n1 (stereo not given),-1.51% (inactive)
13,O=C(Nc1nnc(SCc2ccc(Cl)cc2Cl)s1)C1COc2ccccc2O1 (stereo not given),-3.01% (inactive)
14,Cc1ccc2c(c1)N(CC(=O)NCCCN1CCCCC1)C(=O)c1cccnc1O2,1.05% (inactive)
15,Cc1cccc(NC(=O)Cc2ccc(Br)cc2)n1,33.4% (active)
16,Cc1ccc(NC(=O)CCN2C(=O)c3ccccc3C2=O)cc1C,-2.39% (inactive)
17,Nc1c(C(=O)c2cccs2)sc2nsc(SCCN3CCCCC3)c12,24.4% (active)
18,Cc1cc(NC(=O)c2ccco2)c(=O)n(Cc2c(F)cccc2Cl)c1,-2.05% (inactive)
19,OCCC#Cc1ccc(CN2CCN(Cc3ccsc3)C(CCO)C2)cc1 (stereo not given),11.5% (inactive)
20,COc1ccccc1N1CCN(C(=O)c2cc(=O)c3cc(C)cc(C)c3o2)CC1,-2.78% (inactive)

row,SMILES,max response
1,CN(Cc1c(F)cccc1Cl)S(=O)(=O)c1cccs1,-2.55% (inactive)
2,Fc1ccc(COc2cccc(-c3n[nH]c(=S)o3)c2)cc1,5.34% (inactive)
3,COc1ccc2c(c1OC)C(=O)OC2c1c(O)nc(SC)n(-c2ccccc2)c1=O (stereo not given),-1.46% (inactive)
4,CC(=O)c1cccc(NC(=S)N2CCN(S(C)(=O)=O)CC2)c1,3.24% (inactive)
5,Cc1ccc(S(=O)(=O)N(CC(O)CN2C(=O)NC(C)(C)C2=O)c2cccc([N+](=O)[O-])c2)cc1 (stereo not given),-3.67% (inactive)
6,Cn1c(/C(C#N)=C2/CCCCCN2)nc2ccccc21,9.03% (inactive)
7,O=C(CN(CC1CCCO1)C(=O)CNS(=O)(=O)c1ccc(Cl)cc1)NCc1ccccc1 (stereo not given),-3.57% (inactive)
8,O=C(Nc1ccc(F)cc1)C(=O)c1cn(CC(=O)N2CCOCC2)c2ccccc12,-0.871% (inactive)
9,O=C(Nc1ccc(Br)cn1)c1ccc([N+](=O)[O-])cc1Cl,51.7% (active)
10,Cc1noc(C)c1S(=O)(=O)Nc1ccc(C(=O)N2CCN(c3ccc(F)cc3)CC2)cc1,11.8% (inactive)
11,CC1=C(C)C(=O)OC(C(C)C2CCC3C4CC=C5CC(OC6OC(COC7OC(CO)C(O)C(O)C7O)C(O)C(O)C6O)CC(O)C5(C)C4CCC23C)C1 (stereo not given),7.38% (inactive)
12,CC(C)CC(=O)Nc1ccc(Cc2ccncc2)cc1,-2.52% (inactive)
13,Cc1ccc(C(C[N+](=O)[O-])c2c(C)cc3ccccn23)cc1 (stereo not given),-2.05% (inactive)
14,CC(=O)c1sc(NC(=O)C2=NN(c3ccccc3)C(=O)CC2)nc1C,-0.878% (inactive)
15,O=C(Nc1ccn(Cc2ccccc2F)n1)c1ccc(COc2ccc(Cl)cc2Cl)o1,15.1% (active)
16,O=C(Cc1ccccc1)Nc1cccc(C(=O)N/N=C/c2ccco2)c1,0.305% (inactive)
17,Cc1c(CN2CC[C@@H](N3CCN(c4ccccn4)CC3)[C@H](O)C2)[nH]c2ccc(F)cc12,1.28% (inactive)
18,CCOc1ccccc1NC(=O)Cn1nnc(C(=O)NCc2cccs2)c1N,-7.84% (inactive)
19,CCOC(=O)C(Cc1ccc(N)cc1)N1C(=O)c2ccccc2C1=O (stereo not given),15% (inactive)
20,O=C(NCCc1ccccc1)c1ccc(OCCOc2ccccc2)cc1,0.57% (inactive)

row,SMILES,max response
1,Cc1cc(NC(=O)COC(=O)COc2ccc(Cl)cc2C)c([N+](=O)[O-])cc1C,-1.12% (inactive)
2,O=C(COC(=O)c1c2c(nc3ccccc13)CCCC2)c1ccc(Br)s1,25% (active)
3,CCc1ccc(C2C(C#N)=C(N)N(N3CCOCC3)C3=C2C(=O)CC(C)(C)C3)s1 (stereo not given),-4.64% (inactive)
4,CCC(=O)Nc1ccc2c(c1)nc(CCN1CCN(c3ccccn3)CC1)n2C,-2.39% (inactive)
5,CCc1ccccc1NC(=O)c1cc(-c2ccc3c(c2)OCO3)on1,4.1% (inactive)
6,COc1ccc(C2Nc3ccccc3C(=O)N2c2ccc(Cl)cc2)cc1Cn1cc([N+](=O)[O-])cn1 (stereo not given),46.2% (active)
7,CC(C)c1nc(SCC(=O)Nc2cccc(C(=O)O)c2)c2c3c(sc2n1)CCCC3,2.36% (inactive)
8,COc1ccc(N(CC(=O)Nc2ccc(F)c(F)c2)S(=O)(=O)c2c(C)[nH]c(=O)[nH]c2=O)cc1,-1.45% (inactive)
9,CC(=O)c1nn(-c2cccc(Br)c2)cc1C(=O)c1cccc2ccccc12,4.07% (inactive)
10,Cc1ccc(S(=O)(=O)N(NC2=NS(=O)(=O)c3ccccc32)C(=O)c2ccccc2)cc1,-4.47% (inactive)
11,Cc1cc(OC(=O)c2ccccc2Cl)ccc1N1C(=O)CCC1=O,43.6% (active)
12,CCCN1CCn2c3c(c4cc(Br)ccc42)CCCC31 (stereo not given),25.3% (active)
13,Fc1ccc(-c2csc(-c3ccc(C4SCCS4)cc3)n2)cc1F,8.6% (inactive)
14,O=C(Nc1cccc(Cl)c1N1CCOCC1)c1ccc2c(c1)OCCO2,19.9% (inactive)
15,COC(=O)[C@@H]1CC[C@H](C)[C@@H](c2ccc(C)cc2)N1C(=O)c1ccc(/C=N/O[C@H](C)c2cn([C@@H]3COC[C@H]3O)nn2)cc1,-2.13% (inactive)
16,O=C(Nc1nc(-c2ccc(-c3ccccc3)cc2)cs1)c1cnccn1,35.3% (active)
17,Cc1cc(C)cc(OCC(=O)NC(C)c2ccccc2)c1 (stereo not given),4.02% (inactive)
18,COc1ccc(OCc2n[nH]c(=S)n2N)cc1,5.41% (inactive)
19,Cc1ccc(-n2nc3cc(C)c(NC(=O)c4cccnc4)cc3n2)cc1,15.8% (active)
20,CCc1ccc(NC(=O)N[C@H](C(=O)O)C(C)CC)cc1 (stereo not given in full),9.38% (inactive)
